# Tests used:
# Test in all cases: DAPPL (digital affinity profiling via proximity ligation, sequencing); 10 mM Tris-HCl pH 7.5, 50 mM NaCl, 1 mM DTT, 4% glycerol, room temperature, 30 min; GST-TFs on glutathione beads, 16-mer random dsDNA library, 0.1% formaldehyde crosslink after washing; high values mean tight binding
# Conditions in all cases: protein: recombinant; tags: N-terminal GST; dsDNA, one strand shown
# [1] = target: T1, FLI1 (Homo sapiens, UniProt Q01543 1-452)
# T1 sequence: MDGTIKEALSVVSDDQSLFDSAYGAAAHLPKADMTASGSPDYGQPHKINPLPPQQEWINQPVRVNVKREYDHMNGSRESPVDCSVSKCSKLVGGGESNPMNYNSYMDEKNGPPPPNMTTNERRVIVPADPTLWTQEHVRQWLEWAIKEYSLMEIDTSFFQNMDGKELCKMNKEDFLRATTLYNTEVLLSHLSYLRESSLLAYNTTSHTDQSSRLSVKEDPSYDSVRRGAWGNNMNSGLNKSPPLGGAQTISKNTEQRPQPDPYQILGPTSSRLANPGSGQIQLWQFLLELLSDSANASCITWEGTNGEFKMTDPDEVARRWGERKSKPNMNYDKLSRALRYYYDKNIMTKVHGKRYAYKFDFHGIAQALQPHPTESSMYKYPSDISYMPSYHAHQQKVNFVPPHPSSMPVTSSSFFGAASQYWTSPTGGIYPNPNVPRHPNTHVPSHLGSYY
# Summary of the method: (§1)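 In yeast, human transcription factors were expressed with a GST fusion, then pulled down on glutathione beads and given DNA barcodes. Pooled with a tag-only sample, they were exposed to 200 nmole of a 16-mer random double-stranded DNA library (Tris/NaCl/DTT/glycerol buffer, room temperature, 30 min), washed, crosslinked with 0.1% formaldehyde, proximity-ligated using BsaI/T4 ligase for 1 h at 37 °C, PCR-amplified and read on an Illumina NextSeq500. Each hexamer's frequency of reads for a factor, divided by the matching frequency for the tag-only sample, gives the binding signal.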
# [2] = target: T2, GABPA (Homo sapiens, UniProt Q06546 1-454)
# T2 sequence: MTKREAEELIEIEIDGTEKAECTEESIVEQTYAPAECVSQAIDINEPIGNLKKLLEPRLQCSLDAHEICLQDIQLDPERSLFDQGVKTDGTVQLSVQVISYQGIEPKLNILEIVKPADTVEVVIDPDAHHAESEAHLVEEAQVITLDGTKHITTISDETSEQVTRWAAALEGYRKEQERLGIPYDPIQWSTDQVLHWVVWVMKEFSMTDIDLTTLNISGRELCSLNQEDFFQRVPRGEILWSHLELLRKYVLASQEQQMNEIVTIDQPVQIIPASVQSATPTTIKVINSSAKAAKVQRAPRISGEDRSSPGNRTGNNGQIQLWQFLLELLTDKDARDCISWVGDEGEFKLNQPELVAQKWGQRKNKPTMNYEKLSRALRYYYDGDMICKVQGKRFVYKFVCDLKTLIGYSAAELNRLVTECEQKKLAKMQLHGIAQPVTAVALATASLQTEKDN
# Summary of the method: as §1
# [3] = target: T3, ERG (Homo sapiens, UniProt P11308 1-479)
# T3 sequence: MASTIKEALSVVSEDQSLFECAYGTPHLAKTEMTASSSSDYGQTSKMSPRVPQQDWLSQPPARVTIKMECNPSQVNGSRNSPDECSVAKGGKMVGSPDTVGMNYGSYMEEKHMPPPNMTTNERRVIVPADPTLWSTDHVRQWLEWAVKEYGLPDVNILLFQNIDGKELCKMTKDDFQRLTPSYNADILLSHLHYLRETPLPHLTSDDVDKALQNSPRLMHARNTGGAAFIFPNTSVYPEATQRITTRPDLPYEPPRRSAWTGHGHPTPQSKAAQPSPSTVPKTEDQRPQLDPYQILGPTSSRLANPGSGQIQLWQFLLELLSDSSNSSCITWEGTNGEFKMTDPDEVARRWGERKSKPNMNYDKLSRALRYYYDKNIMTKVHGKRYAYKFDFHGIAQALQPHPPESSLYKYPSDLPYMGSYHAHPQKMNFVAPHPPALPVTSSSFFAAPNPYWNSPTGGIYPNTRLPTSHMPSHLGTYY
# Summary of the method: as §1
# [4] = target: ELF1 (Homo sapiens, UniProt P32519 1-619)
# Summary of the method: as §1
# [5] = target: SPI1 (Homo sapiens, UniProt P17947 1-270)
# Summary of the method: as §1
# [6] = target: SPIB (Homo sapiens, UniProt Q01892 1-262)
# Summary of the method: as §1
# [7] = target: ELF4 (Homo sapiens, UniProt Q99607 1-663)
# Summary of the method: as §1
# [8] = target: T4, ELK4 (Homo sapiens, UniProt P28324-2 1-405)
# T4 sequence: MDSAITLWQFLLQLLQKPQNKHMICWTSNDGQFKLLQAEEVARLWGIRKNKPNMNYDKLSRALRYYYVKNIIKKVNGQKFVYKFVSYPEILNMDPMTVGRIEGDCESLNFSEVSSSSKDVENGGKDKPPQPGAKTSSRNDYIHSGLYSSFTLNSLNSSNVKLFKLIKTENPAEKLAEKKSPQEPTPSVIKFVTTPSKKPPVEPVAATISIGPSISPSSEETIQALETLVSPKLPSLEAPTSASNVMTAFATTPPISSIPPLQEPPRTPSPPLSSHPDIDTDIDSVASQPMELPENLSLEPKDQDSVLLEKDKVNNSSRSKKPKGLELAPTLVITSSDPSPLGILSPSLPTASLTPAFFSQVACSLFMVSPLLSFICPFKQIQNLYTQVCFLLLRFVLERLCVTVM
# Summary of the method: as §1
# [9] = target: T5, ETV2 (Homo sapiens, UniProt O00321 1-342)
# T5 sequence: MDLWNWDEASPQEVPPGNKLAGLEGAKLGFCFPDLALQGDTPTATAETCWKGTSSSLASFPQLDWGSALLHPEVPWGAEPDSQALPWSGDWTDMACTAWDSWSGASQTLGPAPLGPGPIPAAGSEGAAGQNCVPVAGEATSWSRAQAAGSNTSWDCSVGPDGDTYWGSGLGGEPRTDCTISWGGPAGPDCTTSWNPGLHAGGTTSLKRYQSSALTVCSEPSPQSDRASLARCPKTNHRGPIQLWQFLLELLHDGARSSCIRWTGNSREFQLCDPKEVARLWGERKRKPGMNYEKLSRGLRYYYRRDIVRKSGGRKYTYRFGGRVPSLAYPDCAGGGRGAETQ
# Summary of the method: as §1
# [10] = target: T6, ELF3 (Homo sapiens, UniProt P78545 1-371)
# T6 sequence: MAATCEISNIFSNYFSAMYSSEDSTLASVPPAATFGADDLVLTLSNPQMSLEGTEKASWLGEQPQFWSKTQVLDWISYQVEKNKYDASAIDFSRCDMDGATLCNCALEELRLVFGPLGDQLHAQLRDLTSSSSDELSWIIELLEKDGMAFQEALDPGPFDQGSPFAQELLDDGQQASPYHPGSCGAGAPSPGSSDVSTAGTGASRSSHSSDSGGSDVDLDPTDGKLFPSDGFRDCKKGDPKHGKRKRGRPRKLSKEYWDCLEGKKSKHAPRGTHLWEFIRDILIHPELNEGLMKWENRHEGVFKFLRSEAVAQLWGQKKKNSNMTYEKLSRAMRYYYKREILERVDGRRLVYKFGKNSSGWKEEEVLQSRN
# Summary of the method: as §1
# [11] = target: ETV1 (Homo sapiens, UniProt P50549 1-477)
# Summary of the method: as §1
# [12] = target: T7, ERF (Homo sapiens, UniProt P50548 1-548)
# T7 sequence: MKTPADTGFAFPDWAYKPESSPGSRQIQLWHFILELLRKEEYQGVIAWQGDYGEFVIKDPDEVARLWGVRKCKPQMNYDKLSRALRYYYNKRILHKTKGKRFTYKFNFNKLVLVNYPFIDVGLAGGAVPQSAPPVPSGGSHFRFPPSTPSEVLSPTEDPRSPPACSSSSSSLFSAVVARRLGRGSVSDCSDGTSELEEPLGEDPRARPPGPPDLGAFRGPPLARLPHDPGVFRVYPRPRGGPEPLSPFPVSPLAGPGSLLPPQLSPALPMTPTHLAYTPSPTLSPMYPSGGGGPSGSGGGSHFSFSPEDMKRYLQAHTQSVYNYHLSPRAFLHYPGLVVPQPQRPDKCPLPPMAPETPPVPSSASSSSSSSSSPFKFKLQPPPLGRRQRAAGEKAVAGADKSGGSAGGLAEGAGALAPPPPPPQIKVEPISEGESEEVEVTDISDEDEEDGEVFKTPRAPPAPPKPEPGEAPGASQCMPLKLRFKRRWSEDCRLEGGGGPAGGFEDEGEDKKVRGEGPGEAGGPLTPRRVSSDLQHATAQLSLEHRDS
# Summary of the method: as §1
# [13] = target: T8, ETV3L (Homo sapiens, UniProt Q6ZN32 1-361)
# T8 sequence: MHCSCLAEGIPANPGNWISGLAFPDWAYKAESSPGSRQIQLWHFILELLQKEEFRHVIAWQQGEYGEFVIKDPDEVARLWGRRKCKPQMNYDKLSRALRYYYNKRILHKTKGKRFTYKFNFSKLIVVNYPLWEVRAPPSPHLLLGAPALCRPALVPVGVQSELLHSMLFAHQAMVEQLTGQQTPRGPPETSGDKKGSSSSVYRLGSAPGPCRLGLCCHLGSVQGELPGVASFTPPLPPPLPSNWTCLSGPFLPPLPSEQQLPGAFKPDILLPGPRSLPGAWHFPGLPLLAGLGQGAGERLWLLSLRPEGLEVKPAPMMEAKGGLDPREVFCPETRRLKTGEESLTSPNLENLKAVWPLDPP
# Summary of the method: as §1
# [14] = target: T9, ETS2 (Homo sapiens, UniProt P15036 1-469)
# T9 sequence: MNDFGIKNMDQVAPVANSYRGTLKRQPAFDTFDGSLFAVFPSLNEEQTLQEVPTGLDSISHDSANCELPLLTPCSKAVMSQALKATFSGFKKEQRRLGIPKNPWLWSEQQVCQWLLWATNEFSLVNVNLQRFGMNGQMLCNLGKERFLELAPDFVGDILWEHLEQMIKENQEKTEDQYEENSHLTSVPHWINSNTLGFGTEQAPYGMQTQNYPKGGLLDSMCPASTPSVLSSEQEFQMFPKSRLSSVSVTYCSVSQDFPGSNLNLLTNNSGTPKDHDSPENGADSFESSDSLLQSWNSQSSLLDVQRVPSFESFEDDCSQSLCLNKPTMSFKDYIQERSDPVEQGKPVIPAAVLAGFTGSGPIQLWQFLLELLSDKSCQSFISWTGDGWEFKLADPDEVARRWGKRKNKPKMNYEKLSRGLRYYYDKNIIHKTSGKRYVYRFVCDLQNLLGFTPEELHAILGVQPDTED
# Summary of the method: as §1
# [15] = target: T10, ELF5 (Homo sapiens, UniProt Q9UKW6-2 1-255)
# T10 sequence: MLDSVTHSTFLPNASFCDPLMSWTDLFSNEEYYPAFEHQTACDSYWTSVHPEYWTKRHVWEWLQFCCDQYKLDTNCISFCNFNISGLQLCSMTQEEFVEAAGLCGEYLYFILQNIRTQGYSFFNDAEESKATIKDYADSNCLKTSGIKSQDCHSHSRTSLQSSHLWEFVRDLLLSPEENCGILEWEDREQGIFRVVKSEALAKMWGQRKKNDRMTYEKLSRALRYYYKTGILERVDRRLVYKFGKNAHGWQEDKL
# Summary of the method: as §1
# [16] = target: T11, ETV3 (Homo sapiens, UniProt P41162-2 1-143)
# T11 sequence: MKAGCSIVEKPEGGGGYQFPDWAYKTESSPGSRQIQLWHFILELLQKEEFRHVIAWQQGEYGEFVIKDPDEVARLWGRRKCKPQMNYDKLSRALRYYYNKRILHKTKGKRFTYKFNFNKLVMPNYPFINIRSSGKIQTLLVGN
# Summary of the method: as §1
# [17] = target: ETV6 (Homo sapiens, UniProt P41212 1-452)
# Summary of the method: as §1
# [18] = target: T12, SPIC (Homo sapiens, UniProt Q8N5J4 1-248)
# T12 sequence: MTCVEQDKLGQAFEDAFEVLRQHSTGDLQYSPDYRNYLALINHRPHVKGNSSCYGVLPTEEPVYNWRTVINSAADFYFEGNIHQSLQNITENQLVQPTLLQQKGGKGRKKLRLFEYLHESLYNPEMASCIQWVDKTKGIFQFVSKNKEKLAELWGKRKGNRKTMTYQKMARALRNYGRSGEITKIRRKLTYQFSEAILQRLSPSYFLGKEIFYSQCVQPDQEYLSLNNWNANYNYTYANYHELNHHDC
# Summary of the method: as §1
# Chain of SPIB (Q01892 whole entry): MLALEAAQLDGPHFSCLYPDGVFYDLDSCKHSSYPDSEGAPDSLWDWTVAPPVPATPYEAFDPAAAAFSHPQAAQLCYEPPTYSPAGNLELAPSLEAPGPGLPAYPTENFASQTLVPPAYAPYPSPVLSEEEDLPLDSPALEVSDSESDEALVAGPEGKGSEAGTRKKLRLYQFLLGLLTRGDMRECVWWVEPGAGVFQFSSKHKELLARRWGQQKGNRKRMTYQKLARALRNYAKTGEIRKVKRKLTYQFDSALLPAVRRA
# Chain of ELF1 (P32519 whole entry): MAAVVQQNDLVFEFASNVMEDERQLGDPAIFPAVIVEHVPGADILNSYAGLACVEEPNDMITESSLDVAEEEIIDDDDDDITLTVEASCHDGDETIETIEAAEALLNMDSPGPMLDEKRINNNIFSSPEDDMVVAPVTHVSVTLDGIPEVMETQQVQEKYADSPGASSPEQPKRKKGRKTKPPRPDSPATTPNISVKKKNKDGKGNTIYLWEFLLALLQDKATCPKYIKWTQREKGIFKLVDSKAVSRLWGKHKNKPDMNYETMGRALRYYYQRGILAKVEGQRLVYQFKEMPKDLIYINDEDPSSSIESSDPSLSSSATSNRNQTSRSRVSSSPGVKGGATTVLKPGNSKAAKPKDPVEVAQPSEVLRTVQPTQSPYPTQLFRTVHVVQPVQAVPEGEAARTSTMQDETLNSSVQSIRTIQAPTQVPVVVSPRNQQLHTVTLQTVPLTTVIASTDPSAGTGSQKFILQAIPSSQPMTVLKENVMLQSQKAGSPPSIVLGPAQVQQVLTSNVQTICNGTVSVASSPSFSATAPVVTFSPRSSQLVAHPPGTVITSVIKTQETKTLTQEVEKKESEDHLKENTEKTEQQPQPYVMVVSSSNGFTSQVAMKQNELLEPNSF
# Chain of ETV1 (P50549 whole entry): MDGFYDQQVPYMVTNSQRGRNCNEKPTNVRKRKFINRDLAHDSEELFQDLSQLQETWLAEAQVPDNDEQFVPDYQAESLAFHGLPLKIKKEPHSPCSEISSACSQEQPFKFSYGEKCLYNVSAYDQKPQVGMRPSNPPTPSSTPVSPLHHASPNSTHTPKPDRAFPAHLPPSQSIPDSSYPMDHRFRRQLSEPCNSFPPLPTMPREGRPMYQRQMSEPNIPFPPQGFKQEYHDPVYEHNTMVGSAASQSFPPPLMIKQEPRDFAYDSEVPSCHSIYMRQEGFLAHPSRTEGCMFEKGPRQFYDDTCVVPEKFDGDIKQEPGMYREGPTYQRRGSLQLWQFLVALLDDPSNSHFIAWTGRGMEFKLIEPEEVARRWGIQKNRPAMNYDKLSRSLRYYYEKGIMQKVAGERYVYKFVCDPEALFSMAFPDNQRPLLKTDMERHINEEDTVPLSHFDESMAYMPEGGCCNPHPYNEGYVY
# Chain of ETV6 (P41212 whole entry): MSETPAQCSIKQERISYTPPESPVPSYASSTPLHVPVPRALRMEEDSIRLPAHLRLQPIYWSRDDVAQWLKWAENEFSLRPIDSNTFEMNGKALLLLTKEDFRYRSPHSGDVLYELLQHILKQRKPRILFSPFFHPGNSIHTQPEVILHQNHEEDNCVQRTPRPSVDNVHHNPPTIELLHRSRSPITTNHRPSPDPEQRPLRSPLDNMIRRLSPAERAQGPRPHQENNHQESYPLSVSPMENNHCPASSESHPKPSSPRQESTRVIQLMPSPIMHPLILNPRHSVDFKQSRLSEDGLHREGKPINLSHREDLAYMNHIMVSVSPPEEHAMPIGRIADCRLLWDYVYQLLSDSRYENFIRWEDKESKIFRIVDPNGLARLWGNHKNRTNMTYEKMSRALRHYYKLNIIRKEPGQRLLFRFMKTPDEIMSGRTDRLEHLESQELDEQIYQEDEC
# Chain of ELF4 (Q99607 whole entry): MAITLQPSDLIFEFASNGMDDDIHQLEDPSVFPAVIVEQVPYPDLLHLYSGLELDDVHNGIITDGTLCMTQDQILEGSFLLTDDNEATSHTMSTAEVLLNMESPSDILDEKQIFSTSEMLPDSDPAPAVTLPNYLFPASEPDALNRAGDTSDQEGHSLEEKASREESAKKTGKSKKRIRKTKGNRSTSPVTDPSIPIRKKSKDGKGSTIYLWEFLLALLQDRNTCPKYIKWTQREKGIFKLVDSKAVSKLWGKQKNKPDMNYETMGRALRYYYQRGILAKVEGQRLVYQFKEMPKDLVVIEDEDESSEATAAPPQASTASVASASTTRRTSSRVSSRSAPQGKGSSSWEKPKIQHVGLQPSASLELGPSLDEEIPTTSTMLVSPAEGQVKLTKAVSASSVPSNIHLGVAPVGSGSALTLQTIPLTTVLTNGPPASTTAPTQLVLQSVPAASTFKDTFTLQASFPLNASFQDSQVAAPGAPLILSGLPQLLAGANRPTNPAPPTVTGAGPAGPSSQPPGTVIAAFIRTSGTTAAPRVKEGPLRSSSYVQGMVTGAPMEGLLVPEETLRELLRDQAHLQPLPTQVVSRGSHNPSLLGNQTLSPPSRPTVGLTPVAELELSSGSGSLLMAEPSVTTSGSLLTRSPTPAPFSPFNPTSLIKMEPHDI
Sequence,binding signal [1],binding signal [2],binding signal [3],binding signal [4],binding signal [5],binding signal [6],binding signal [7],binding signal [8],binding signal [9],binding signal [10],binding signal [11],binding signal [12],binding signal [13],binding signal [14],binding signal [15],binding signal [16],binding signal [17],binding signal [18]
TGTCAA,"1.02 fold enrichment (6-mer frequency, TF over GST control)","1.01 fold enrichment (6-mer frequency, TF over GST control)","1.05 fold enrichment (6-mer frequency, TF over GST control)","1.05 fold enrichment (6-mer frequency, TF over GST control)","1 fold enrichment (6-mer frequency, TF over GST control)","1.02 fold enrichment (6-mer frequency, TF over GST control)","1.08 fold enrichment (6-mer frequency, TF over GST control)","1.11 fold enrichment (6-mer frequency, TF over GST control)","1 fold enrichment (6-mer frequency, TF over GST control)","1.15 fold enrichment (6-mer frequency, TF over GST control)","1.06 fold enrichment (6-mer frequency, TF over GST control)","1.07 fold enrichment (6-mer frequency, TF over GST control)","1.07 fold enrichment (6-mer frequency, TF over GST control)","1.03 fold enrichment (6-mer frequency, TF over GST control)","1.01 fold enrichment (6-mer frequency, TF over GST control)","1.08 fold enrichment (6-mer frequency, TF over GST control)","1.04 fold enrichment (6-mer frequency, TF over GST control)",–
ACTGTC,"1.02 fold enrichment (6-mer frequency, TF over GST control)",–,–,"1.01 fold enrichment (6-mer frequency, TF over GST control)","1 fold enrichment (6-mer frequency, TF over GST control)","1.05 fold enrichment (6-mer frequency, TF over GST control)",–,"1 fold enrichment (6-mer frequency, TF over GST control)","1.1 fold enrichment (6-mer frequency, TF over GST control)","1.01 fold enrichment (6-mer frequency, TF over GST control)","1 fold enrichment (6-mer frequency, TF over GST control)",–,–,–,–,–,–,"1.09 fold enrichment (6-mer frequency, TF over GST control)"

# From article PMC7862700, “An all-to-all approach to the identification of sequence-specific readers for epigenetic DNA modifications on cytosine”
